# Prx2 Sm inh: Schistosoma Mansoni Peroxiredoxins (Prx2) | Schistosoma mansoni peroxiredoxin 2 (Prx2) | 0.07% of 65,000 active | Potency, µM | S. mansoni Prx2 activity coupled to TGR/GSH (TGR is thioredoxin glutathione reductase), NADPH fluorescence loss, qHTS
#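 Activity is read as the drop in NADPH fluorescence (365/450 nm), recorded every 30 sec for 8 min after H2O2 addition. Prx2 is coupled to TGR-driven NADPH oxidation through glutathione, in phosphate buffer pH 7.4.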
# AmpC inh no det: Promiscuous and Specific Inhibitors of AmpC Beta-Lactamase (assay without detergent); P00811; AmpC nitrocefin hydrolysis, absorbance 480 nm, no detergent; Potency, µM (top dose mostly 28.7 µM), for inactives: top-dose activity change, negative = inhibition; 1.8% of 71,000 active; note: % of control where 0% means no effect
# Target sequence (P00811 whole entry, looked up): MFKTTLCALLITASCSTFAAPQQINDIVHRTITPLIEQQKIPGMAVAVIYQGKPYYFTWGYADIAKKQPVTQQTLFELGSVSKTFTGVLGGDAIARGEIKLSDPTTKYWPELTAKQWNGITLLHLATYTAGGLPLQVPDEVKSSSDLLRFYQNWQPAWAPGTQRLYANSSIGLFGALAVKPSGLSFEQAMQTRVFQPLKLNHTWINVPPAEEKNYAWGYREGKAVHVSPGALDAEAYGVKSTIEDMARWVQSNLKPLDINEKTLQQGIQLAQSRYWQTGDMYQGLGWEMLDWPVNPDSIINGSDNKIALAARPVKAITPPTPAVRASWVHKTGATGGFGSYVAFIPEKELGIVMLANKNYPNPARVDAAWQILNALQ
#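 AmpC, 20 mM phosphate pH 7.0; 15 min cpd preinc, RT; start with nitrocefin (800 uM stock); A480 kinetic read, 20 s intervals, 4 min. No-enzyme wells = negative control.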
# LT uptake inh: qHTS Assay for Anthrax Lethal Toxin Internalization; Cells, anthrax lethal toxin internalization, FRET ratio (460/530); Potency, µM (doses to about 40 µM), for inactives: top-dose activity change, negative = inhibition, actives largely listed as inhibitors; 0.67% of 70,000 active; AID 912, 2007; note: % is set by controls: 0 for no effect and ±100 for the full control effect; nearly all actives have a fitted effect of over 50% in size
# AmpC inh det: Promiscuous and Specific Inhibitors of AmpC Beta-Lactamase (assay with detergent); purified AmpC, nitrocefin hydrolysis with detergent; Potency, µM (doses to about 28.7 µM), for the others: at the top dose activity change, negative = inhibition; 0.09% of 71,000 active; active = well fitted curve in the direction sought with a large enough effect; inconclusive = small, poorly fitted or top-dose-only effect; note: % is set by controls: 0 for no effect and ±100 for the full control effect
#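 E. coli AmpC (5.3 nM) in 20 mM phosphate pH 7.0 with 0.01% Triton X-100, preincubated 15 min RT with compound; nitrocefin (2 uL of 800 uM stock) hydrolysis followed by 480 nm absorbance every 20 s over 4 min.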
# * hit, by the source's call; ? = inconclusive; . = no result given; ! = a repeat was not active; [ ] = another dose, or the depositor's remark. Only some compounds are listed: those with a hit (about 2.4% of all), similar ones and a draw of the others. Unless noted, calls come from the whole dose curve. Potency is the fitted concentration of half-maximal effect.
SMILES,Prx2 Sm inh,AmpC inh no det,LT uptake inh,AmpC inh det
O=C(CCN1C(=O)C2C3C=CC(C3)C2C1=O)Nc1nccs1 (stereo not given),>57,-2%,-1%,-5%
COc1ccc(OCc2nnc3n2N=C(c2ccc(OC)cc2)CS3)cc1,>57,4µM*[single pt active],-1%,14%
COc1ccc(S(=O)(=O)Cc2ccc(C(=O)N3CCCC3)o2)cc1,>57,3.2µM*[single pt active],0%,9%
O=c1cccc2n1C[C@@H]1C[C@H]2CN2CCCC[C@H]12,>57,-5%,?,-2%
O=C(O)c1cccc(SSc2cccc(C(=O)O)c2)c1,>57,0%[5.75 µM],-14%[8 µM],-1%[5.75 µM]
CCOC(=O)c1ccc(NC(=O)C2CCN(S(=O)(=O)c3ccccc3)CC2)cc1,>57,6%,4µM*,10%
COc1ccc2c(c[n+](C)c3c4cc5c(cc4ccc23)OCO5)c1OC,>57,20%,25µM*,-3%
CCN1CCN(Cc2ccc(NC(=O)Nc3ccc(OC)cc3)cc2)CC1,>57,4µM*[single pt active],-11%,13%
CCNc1ncc2nc(-c3cn(C)c4ccccc34)c(=O)n(C[C@H]3CCCO3)c2n1,>57,2%,?,-1%
COC(=O)c1ccc(-c2nc(-c3ccc(Br)o3)no2)cc1,>57,4µM*[single pt active],-11%,14%
O=C(NCCc1ccccc1)C1CCCN(S(=O)(=O)c2cccnc2)C1 (stereo not given),>57,3%,-1%,-1%
COc1ccc(S(=O)(=O)N(CCCN2CCCC2=O)Cc2cc3c(C)cc(C)cc3[nH]c2=O)cc1,20*,178%,4%,1%
O=C(Nc1ccc(-c2noc(CCc3ccccc3)n2)cc1)c1cccnc1,>57,98%,10µM*,-3%
N[C@H](C(=O)O)c1cccc(O)c1,>57,2%,?,-1%
O=c1c(-c2cccs2)nc2cnc(Nc3ccccc3)nc2n1C[C@H]1CCCO1,>57,-2%,?,-1%
COc1ccc(-n2c(=O)c(-c3cccs3)nc3cnc(N(C)C)nc32)cc1,>57,0%,?,22%
Cc1c(Cl)cccc1NC(=O)c1cc(-c2ccc(O)cc2)on1,>57,13µM*[single pt active],?,3%
O=c1cccc2n1C[C@H]1C[C@@H]2CN(CCO)C1,>57,10%,0%,-2%
CC(=O)c1ccc(OCC(O)CN2CCN(Cc3ccc4c(c3)OCO4)CC2)cc1 (stereo not given),>57,4µM*[single pt active],-17%,14%
c1ccc(/C(=N/Nc2nc3ccccc3s2)c2ccccn2)cc1,>57,35%[5.75 µM],-21%[8 µM],-2%[5.75 µM]
COC(=O)N1CCN(C(=O)Cc2ccc(Cl)c(Cl)c2)[C@H](CN2CCCC2)C1,14*!,36%,?,1%
Cc1ccc(CNC(=O)CS(=O)Cc2nc(-c3ccccc3C)oc2C)cc1 (stereo not given),>57,94%,?,12%
N#CC1=C(N)NC(SCC(=O)Nc2ccccc2)=C(C#N)C12CCCC2,>57,-20%,10µM*,6%
NNC(=O)[C@@H](O)[C@H](O)[C@H](O)CO,>57,-2%[5.75 µM],-4%[8 µM],-1%[5.75 µM]
O=C(C1CCCN(S(=O)(=O)c2cccnc2)C1)N1CCN(c2ccccn2)CC1 (stereo not given),>57,4µM*[single pt active],?,12%
Cc1ccccc1NS(=O)(=O)c1ccc2[nH]cc(C(=O)N(C)Cc3ccco3)c(=O)c2c1,>57,-14%,6%,1%
COc1ccc(OC)c(NC(=O)c2cc3n(n2)C(C(F)(F)F)CC(c2ccc4c(c2)OCO4)N3)c1 (stereo not given),>57,34%,-29%,4%
COc1ccccc1CNc1ccnc(-c2cccnc2)n1,>57,25%,2%,8%
O=C1Nc2ccccc2OC1CC(=O)N1CCOCC1 (stereo not given),>57,3.2µM*[single pt active],-5%,14%
CCCCC=O,.,-13%,8%,9%

# Screening data deposited in PubChem by National Center for Advancing Translational Sciences (NCATS).
